Key:
Test in all cases: DAPPL (digital affinity profiling via proximity ligation, sequencing); 10 mM Tris-HCl pH 7.5, 50 mM NaCl, 1 mM DTT, 4% glycerol, room temperature, 30 min; GST-TFs on glutathione beads, 16-mer random dsDNA library, 0.1% formaldehyde crosslink after washing; high values mean tight binding
[1] = biological target: T1, FEV (Homo sapiens, UniProt Q99581 1-238); conditions: protein: recombinant; tags: N-terminal GST; dsDNA, one strand shown
T1 sequence: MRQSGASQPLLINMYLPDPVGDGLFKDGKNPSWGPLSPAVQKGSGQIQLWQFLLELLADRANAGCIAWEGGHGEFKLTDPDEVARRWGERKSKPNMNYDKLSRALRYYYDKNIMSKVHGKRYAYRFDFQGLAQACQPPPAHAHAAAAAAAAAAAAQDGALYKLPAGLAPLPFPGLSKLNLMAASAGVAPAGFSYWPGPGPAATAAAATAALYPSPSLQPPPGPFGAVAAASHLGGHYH
In short: (§1)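 Human transcription factors were made in yeast as GST fusions, captured on glutathione beads and barcoded with DNA. With a tag-only sample included, the pool was incubated with 200 nmole of a random double-stranded 16-mer DNA library in Tris/NaCl/DTT/glycerol buffer at room temperature for 30 min, then crosslinked with 0.1% formaldehyde after washing, ligated by proximity, amplified and sequenced. For binding signal, each hexamer's read frequency for a factor is divided by its frequency for the tag-only sample.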

[2] = biological target: ETV5 (Homo sapiens, UniProt P41161 1-510); conditions: protein: recombinant; tags: N-terminal GST; dsDNA, one strand shown
In short: as §1

[3] = biological target: HSF1 (Homo sapiens, UniProt Q00613 1-529); conditions: protein: recombinant; tags: N-terminal GST; chain copies: 3; dsDNA, one strand shown
In short: as §1

[4] = biological target: T2, SPIC (Homo sapiens, UniProt Q8N5J4 1-248); conditions: protein: recombinant; tags: N-terminal GST; dsDNA, one strand shown
T2 sequence: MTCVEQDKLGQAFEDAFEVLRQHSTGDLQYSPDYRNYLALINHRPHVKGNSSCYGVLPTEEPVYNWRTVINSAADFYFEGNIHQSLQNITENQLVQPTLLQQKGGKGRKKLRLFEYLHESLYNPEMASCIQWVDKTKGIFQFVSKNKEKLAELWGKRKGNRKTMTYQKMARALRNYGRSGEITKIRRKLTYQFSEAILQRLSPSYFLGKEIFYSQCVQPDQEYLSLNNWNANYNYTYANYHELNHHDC
In short: as §1

[5] = biological target: ELF4 (Homo sapiens, UniProt Q99607 1-663); conditions: protein: recombinant; tags: N-terminal GST; dsDNA, one strand shown
In short: as §1

[6] = biological target: T3, ELK4 (Homo sapiens, UniProt P28324-2 1-405); conditions: protein: recombinant; tags: N-terminal GST; dsDNA, one strand shown
T3 sequence: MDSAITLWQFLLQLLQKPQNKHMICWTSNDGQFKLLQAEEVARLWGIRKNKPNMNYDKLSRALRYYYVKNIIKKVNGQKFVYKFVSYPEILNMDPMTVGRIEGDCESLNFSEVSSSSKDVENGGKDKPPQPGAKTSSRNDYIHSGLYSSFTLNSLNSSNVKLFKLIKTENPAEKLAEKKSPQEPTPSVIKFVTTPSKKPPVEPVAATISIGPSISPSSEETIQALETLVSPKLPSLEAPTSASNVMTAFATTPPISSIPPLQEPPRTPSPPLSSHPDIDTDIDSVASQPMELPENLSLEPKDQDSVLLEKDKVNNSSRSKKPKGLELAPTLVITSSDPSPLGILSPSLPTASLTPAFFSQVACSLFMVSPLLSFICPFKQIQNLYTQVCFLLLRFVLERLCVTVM
In short: as §1

[7] = biological target: T4, ETV2 (Homo sapiens, UniProt O00321 1-342); conditions: protein: recombinant; tags: N-terminal GST; dsDNA, one strand shown
T4 sequence: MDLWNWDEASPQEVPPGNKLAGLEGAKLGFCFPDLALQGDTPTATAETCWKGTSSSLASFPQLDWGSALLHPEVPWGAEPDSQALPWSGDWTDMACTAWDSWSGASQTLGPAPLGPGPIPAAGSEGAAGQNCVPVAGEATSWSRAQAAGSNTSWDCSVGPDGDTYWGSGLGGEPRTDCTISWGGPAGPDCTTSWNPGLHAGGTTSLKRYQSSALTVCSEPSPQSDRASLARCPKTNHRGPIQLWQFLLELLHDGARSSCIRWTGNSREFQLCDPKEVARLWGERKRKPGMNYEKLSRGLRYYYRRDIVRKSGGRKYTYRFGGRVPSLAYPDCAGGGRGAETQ
In short: as §1

[8] = biological target: T5, ELF3 (Homo sapiens, UniProt P78545 1-371); conditions: protein: recombinant; tags: N-terminal GST; dsDNA, one strand shown
T5 sequence: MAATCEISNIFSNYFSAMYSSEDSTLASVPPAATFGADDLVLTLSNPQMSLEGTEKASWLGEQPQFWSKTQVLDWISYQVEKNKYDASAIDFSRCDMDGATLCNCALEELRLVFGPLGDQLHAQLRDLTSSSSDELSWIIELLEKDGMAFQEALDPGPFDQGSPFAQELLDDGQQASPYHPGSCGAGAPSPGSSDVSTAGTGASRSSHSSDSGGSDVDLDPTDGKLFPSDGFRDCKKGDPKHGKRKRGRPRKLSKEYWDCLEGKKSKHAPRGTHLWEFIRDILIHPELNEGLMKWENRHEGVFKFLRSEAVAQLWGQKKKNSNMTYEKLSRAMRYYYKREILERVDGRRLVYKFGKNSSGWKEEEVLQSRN
In short: as §1

[9] = biological target: CRX (Homo sapiens, UniProt O43186 1-299); conditions: protein: recombinant; tags: N-terminal GST; dsDNA, one strand shown
In short: as §1

[10] = biological target: ETV1 (Homo sapiens, UniProt P50549 1-477); conditions: protein: recombinant; tags: N-terminal GST; dsDNA, one strand shown
In short: as §1

[11] = biological target: T6, ERF (Homo sapiens, UniProt P50548 1-548); conditions: protein: recombinant; tags: N-terminal GST; dsDNA, one strand shown
T6 sequence: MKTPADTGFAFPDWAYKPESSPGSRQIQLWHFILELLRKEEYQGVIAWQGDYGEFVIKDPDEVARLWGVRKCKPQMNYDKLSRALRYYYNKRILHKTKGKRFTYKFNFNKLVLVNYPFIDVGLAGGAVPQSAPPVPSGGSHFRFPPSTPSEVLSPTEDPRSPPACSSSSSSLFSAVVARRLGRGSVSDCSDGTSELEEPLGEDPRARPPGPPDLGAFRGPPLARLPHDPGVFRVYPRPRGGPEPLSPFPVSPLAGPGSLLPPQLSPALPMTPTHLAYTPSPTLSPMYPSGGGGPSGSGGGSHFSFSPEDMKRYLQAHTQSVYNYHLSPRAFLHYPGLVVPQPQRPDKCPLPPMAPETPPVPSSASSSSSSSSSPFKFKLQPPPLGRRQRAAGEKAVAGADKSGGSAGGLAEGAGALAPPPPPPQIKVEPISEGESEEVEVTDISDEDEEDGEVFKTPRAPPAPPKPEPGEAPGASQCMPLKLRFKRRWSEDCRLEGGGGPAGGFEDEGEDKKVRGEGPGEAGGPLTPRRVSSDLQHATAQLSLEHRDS
In short: as §1

[12] = biological target: T7, ETV3L (Homo sapiens, UniProt Q6ZN32 1-361); conditions: protein: recombinant; tags: N-terminal GST; dsDNA, one strand shown
T7 sequence: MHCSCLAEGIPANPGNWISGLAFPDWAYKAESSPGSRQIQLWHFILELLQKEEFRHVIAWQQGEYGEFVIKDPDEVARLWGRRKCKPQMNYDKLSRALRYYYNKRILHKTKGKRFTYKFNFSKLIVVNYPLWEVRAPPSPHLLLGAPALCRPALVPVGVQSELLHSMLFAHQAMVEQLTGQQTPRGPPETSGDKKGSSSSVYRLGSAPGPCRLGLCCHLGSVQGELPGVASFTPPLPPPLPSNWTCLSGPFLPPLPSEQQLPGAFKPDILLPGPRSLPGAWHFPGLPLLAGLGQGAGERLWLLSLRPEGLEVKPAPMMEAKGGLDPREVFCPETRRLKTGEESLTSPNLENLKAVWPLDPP
In short: as §1

[13] = biological target: T8, ETS2 (Homo sapiens, UniProt P15036 1-469); conditions: protein: recombinant; tags: N-terminal GST; dsDNA, one strand shown
T8 sequence: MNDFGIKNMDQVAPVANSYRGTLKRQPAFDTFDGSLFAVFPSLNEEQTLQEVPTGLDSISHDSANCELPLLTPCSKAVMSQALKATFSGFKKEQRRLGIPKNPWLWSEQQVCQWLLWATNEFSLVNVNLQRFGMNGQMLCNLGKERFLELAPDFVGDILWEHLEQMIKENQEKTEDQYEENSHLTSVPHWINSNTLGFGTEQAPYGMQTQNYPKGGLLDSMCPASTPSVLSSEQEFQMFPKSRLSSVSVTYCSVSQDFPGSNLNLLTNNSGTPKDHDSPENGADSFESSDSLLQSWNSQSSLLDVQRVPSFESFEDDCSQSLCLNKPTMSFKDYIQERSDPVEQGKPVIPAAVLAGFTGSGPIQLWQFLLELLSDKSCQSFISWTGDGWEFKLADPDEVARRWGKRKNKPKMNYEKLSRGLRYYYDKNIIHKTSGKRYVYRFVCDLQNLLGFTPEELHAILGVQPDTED
In short: as §1

[14] = biological target: T9, SPDEF (Homo sapiens, UniProt O95238 1-335); conditions: protein: recombinant; tags: N-terminal GST; dsDNA, one strand shown
T9 sequence: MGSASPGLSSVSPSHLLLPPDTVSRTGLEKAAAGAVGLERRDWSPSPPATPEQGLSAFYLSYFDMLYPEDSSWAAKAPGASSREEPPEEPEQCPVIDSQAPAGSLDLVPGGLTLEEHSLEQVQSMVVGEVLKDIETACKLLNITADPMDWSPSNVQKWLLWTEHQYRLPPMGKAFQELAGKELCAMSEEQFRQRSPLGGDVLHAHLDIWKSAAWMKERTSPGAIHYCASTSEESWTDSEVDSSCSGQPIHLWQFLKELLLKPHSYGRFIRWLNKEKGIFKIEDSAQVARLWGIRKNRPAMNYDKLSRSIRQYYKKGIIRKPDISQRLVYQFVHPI
In short: as §1

[15] = biological target: T10, ETV7 (Homo sapiens, UniProt Q9Y603 1-341); conditions: protein: recombinant; tags: N-terminal GST; dsDNA, one strand shown
T10 sequence: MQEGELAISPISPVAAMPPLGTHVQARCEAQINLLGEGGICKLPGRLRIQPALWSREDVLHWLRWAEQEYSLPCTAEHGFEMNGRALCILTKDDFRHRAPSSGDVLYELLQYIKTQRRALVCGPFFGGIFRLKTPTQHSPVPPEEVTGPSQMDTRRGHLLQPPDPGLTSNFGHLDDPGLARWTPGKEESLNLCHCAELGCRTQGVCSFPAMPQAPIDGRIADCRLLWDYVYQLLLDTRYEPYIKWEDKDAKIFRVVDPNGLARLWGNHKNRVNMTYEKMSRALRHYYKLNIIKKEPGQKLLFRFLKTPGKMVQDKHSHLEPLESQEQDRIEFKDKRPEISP
In short: as §1

[16] = biological target: T11, ELF5 (Homo sapiens, UniProt Q9UKW6-2 1-255); conditions: protein: recombinant; tags: N-terminal GST; dsDNA, one strand shown
T11 sequence: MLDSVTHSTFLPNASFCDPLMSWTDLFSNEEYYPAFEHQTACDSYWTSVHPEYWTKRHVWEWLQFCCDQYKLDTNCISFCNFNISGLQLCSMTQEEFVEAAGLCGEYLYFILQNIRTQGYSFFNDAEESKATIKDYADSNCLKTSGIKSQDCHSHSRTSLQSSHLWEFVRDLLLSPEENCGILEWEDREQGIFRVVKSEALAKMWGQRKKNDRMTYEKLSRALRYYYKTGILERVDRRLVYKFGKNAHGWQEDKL
In short: as §1

[17] = biological target: T12, ETV3 (Homo sapiens, UniProt P41162-2 1-143); conditions: protein: recombinant; tags: N-terminal GST; dsDNA, one strand shown
T12 sequence: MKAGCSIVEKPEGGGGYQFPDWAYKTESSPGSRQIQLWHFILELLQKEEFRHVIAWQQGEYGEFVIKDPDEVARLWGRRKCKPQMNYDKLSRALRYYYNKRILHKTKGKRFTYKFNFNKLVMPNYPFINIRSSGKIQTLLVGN
In short: as §1

[18] = biological target: ETV6 (Homo sapiens, UniProt P41212 1-452); conditions: protein: recombinant; tags: N-terminal GST; dsDNA, one strand shown
In short: as §1

Sequence of ETV1 (P50549 whole entry): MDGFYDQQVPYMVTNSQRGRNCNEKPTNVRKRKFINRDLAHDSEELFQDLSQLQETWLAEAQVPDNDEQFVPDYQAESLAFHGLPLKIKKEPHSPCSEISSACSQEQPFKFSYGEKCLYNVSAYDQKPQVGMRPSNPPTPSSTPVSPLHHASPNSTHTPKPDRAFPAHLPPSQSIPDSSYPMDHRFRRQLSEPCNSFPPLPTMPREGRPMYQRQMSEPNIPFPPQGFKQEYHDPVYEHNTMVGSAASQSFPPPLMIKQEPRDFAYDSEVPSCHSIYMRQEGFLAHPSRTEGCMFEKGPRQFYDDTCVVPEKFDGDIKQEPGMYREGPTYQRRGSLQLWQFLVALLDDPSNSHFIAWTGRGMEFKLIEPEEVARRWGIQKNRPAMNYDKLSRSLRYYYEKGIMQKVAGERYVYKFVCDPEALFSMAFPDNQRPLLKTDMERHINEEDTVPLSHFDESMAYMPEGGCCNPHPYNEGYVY
Sequence of ETV5 (P41161 whole entry): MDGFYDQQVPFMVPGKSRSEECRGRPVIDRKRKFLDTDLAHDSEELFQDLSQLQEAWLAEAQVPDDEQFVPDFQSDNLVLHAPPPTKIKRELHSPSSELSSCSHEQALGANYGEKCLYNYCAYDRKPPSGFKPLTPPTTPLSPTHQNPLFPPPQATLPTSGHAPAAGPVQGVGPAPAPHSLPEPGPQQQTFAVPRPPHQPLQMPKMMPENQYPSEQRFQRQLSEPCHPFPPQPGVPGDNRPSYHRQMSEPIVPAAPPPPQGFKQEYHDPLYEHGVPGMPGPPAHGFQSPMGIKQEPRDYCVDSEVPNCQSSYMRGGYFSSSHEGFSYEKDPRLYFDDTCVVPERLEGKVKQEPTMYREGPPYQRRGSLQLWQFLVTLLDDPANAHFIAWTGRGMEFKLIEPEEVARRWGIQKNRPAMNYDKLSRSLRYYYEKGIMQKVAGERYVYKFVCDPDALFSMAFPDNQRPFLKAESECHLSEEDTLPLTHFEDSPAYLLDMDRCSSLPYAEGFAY
Sequence of ETV6 (P41212 whole entry): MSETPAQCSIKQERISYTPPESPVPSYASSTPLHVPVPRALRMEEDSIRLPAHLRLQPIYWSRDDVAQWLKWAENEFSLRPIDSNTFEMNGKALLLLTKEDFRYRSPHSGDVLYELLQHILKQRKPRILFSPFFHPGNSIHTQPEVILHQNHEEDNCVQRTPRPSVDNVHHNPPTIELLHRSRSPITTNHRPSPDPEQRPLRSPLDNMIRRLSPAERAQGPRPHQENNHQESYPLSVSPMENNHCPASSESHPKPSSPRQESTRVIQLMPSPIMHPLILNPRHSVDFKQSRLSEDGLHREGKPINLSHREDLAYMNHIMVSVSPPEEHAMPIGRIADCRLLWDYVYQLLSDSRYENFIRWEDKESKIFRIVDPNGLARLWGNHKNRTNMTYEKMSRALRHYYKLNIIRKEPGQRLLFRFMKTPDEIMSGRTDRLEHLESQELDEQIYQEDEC
Sequence of ELF4 (Q99607 whole entry): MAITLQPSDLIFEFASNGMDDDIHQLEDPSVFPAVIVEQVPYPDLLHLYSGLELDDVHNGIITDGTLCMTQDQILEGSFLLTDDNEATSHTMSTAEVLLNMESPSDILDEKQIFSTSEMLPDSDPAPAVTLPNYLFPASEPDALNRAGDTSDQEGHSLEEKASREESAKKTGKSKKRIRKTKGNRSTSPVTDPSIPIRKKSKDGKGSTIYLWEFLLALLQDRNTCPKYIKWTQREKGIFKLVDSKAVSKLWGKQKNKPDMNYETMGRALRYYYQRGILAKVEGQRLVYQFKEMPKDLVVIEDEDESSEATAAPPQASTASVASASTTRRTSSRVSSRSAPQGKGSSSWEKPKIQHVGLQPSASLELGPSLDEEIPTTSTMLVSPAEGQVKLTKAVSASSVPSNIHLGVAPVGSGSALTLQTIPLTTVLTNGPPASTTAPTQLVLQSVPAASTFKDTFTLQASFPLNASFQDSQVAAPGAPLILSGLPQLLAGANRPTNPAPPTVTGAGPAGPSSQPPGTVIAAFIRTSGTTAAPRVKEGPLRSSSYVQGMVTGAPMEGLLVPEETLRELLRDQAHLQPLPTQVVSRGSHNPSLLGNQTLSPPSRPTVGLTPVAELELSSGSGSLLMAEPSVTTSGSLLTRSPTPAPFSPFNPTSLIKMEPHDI
Sequence of HSF1 (Q00613 whole entry): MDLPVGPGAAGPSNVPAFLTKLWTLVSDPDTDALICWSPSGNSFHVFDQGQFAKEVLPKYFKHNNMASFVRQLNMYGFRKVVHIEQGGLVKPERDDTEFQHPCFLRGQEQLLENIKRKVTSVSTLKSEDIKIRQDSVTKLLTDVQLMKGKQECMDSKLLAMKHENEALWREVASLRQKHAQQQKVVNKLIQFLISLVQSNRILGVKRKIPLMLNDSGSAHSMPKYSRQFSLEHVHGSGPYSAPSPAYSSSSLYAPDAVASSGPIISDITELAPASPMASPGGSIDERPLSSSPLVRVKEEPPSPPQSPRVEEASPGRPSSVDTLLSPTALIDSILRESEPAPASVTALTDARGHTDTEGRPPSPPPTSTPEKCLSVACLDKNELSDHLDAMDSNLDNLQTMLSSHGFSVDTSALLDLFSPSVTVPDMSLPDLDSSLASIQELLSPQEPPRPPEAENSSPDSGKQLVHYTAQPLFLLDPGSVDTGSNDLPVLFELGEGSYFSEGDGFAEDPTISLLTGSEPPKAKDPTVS
Sequence of CRX (O43186 whole entry): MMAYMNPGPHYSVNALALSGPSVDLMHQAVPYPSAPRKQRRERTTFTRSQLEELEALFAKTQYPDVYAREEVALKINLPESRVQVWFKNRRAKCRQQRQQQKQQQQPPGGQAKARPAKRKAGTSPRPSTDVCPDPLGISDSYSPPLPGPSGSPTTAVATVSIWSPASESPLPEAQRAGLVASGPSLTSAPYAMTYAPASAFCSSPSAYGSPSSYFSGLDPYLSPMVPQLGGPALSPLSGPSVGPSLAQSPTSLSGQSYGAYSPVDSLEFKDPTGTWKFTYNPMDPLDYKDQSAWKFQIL

Question: Which binding signal [1] does the source give for CTGCGA here?
Answer: 1.29 fold enrichment (6-mer frequency, TF over GST control)

Question: And the binding signal [2]?
Answer: 1.24 fold enrichment (6-mer frequency, TF over GST control)

Question: What about the binding signal [3] of the same sequence?
Answer: 1.3 fold enrichment (6-mer frequency, TF over GST control)

Question: And the binding signal [4]?
Answer: 1.1 fold enrichment (6-mer frequency, TF over GST control)

Question: And the binding signal [5]?
Answer: 1.28 fold enrichment (6-mer frequency, TF over GST control)

Question: And the binding signal [6]?
Answer: 1.08 fold enrichment (6-mer frequency, TF over GST control)

Question: What about the binding signal [7] of the same sequence?
Answer: 1.24 fold enrichment (6-mer frequency, TF over GST control)

Question: And the binding signal [8]?
Answer: 1.2 fold enrichment (6-mer frequency, TF over GST control)

Question: What about the binding signal [9] of the same sequence?
Answer: 1.18 fold enrichment (6-mer frequency, TF over GST control)

Question: What about the binding signal [10] of the same sequence?
Answer: 1.32 fold enrichment (6-mer frequency, TF over GST control)

Question: What about the binding signal [11] of the same sequence?
Answer: 1.22 fold enrichment (6-mer frequency, TF over GST control)

Question: What about the binding signal [12] of the same sequence?
Answer: 1.4 fold enrichment (6-mer frequency, TF over GST control)

Question: What about the binding signal [13] of the same sequence?
Answer: 1.29 fold enrichment (6-mer frequency, TF over GST control)

Question: What about the binding signal [14] of the same sequence?
Answer: 1.37 fold enrichment (6-mer frequency, TF over GST control)

Question: And the binding signal [15]?
Answer: 1.26 fold enrichment (6-mer frequency, TF over GST control)

Question: And the binding signal [16]?
Answer: 1.28 fold enrichment (6-mer frequency, TF over GST control)

Question: What about the binding signal [17] of the same sequence?
Answer: 1.32 fold enrichment (6-mer frequency, TF over GST control)

Question: And the binding signal [18]?
Answer: 1.29 fold enrichment (6-mer frequency, TF over GST control)

From publication PMC7862700, “An all-to-all approach to the identification of sequence-specific readers for epigenetic DNA modifications on cytosine”
